# Data from PMC11062922 (Nature Chemical Biology, 2023).
# Read-outs that look alike come from different tables or passages of the source.
# Legend:
# Set-up in all cases: species or system human, MV4-11 + K-562 + COLO205 + SK-N-BE2 + OVCAR-8
# [1] = test system: DYRK1A; details: read-out: apparent Kd, compound concentrations: 100 nM and 1000 nM (sheet 'Samples'), n = 1
# [2] = test system: GSK3A; details: read-out: apparent Kd, compound concentrations: 100 nM and 1000 nM (sheet 'Samples'), n = 1
# [3] = test system: GSK3B; details: read-out: apparent Kd, compound concentrations: 100 nM and 1000 nM (sheet 'Samples'), n = 1
# [4] = test system: ACVR1; details: read-out: apparent Kd, compound concentrations: 100 nM and 1000 nM (sheet 'Samples'), n = 1
# [5] = test system: CSK; details: read-out: apparent Kd, compound concentrations: 100 nM and 1000 nM (sheet 'Samples'), n = 1
# [6] = test system: EPHA1; details: read-out: apparent Kd, compound concentrations: 100 nM and 1000 nM (sheet 'Samples'), n = 1
# [7] = test system: SIK2; details: read-out: apparent Kd, compound concentrations: 100 nM and 1000 nM (sheet 'Samples'), n = 1
# [8] = test system: TGFBR1; details: read-out: apparent Kd, n = 1
# [9] = test system: DDR1; details: read-out: apparent Kd, n = 1
# [10] = test system: DDR2; details: read-out: apparent Kd, n = 1
# [11] = test system: CDKL5; details: read-out: apparent Kd, compound concentrations: 100 nM and 1000 nM (sheet 'Samples'), n = 1
# [12] = test system: FLT3; details: read-out: apparent Kd, compound concentrations: 100 nM and 1000 nM (sheet 'Samples'), n = 1
# [13] = test system: EGFR; details: read-out: apparent Kd, compound concentrations: 100 nM and 1000 nM (sheet 'Samples'), n = 1
# [14] = test system: FRK; details: read-out: apparent Kd, compound concentrations: 100 nM and 1000 nM (sheet 'Samples'), n = 1
# [15] = test system: LYN; details: read-out: apparent Kd, compound concentrations: 100 nM and 1000 nM (sheet 'Samples'), n = 1
# [16] = test system: PRKD2; details: read-out: apparent Kd, compound concentrations: 100 nM and 1000 nM (sheet 'Samples'), n = 1
# [17] = test system: SRC; details: read-out: apparent Kd, compound concentrations: 100 nM and 1000 nM (sheet 'Samples'), n = 1
# [18] = test system: ACAD11; details: read-out: apparent Kd, compound concentrations: 100 nM and 1000 nM (sheet 'Samples'), n = 1
# [19] = test system: MAPK14; details: read-out: apparent Kd; compound concentrations:100 nM and 1000 nM (sheet 'Samples'); n = 1
# [20] = compound concentrations:100 nM and 1000 nM (sheet 'Samples')
smiles,measurement,setting,value
COc1ccccc1CCNC1=NC(=O)/C(=C/c2ccc3ncccc3c2)S1 [RO4503316-000],potency estimated from few doses,[1]; CATDS: 0.20132255504791199,128 nM
Cn1cc(C2=C(c3cn(CCCO)c4ccccc34)C(=O)NC2=O)c2ccccc21 [RO0317377-000],potency estimated from few doses,[2]; CATDS: 0.248455440441466,311 nM
same,potency estimated from few doses,[3]; CATDS: 0.25409844627903599,301 nM
COc1cc(Nc2ccnc3cc(-c4ccncc4)ccc23)cc(OC)c1OC.Cl [GW494610A],potency estimated from few doses,[4]; CATDS: 8.6839126385756693E-2,38.3 nM
same,potency estimated from few doses,[5]; CATDS: 2.2928225838280001E-2,1390 nM
same,potency estimated from few doses,[6]; CATDS: 0.10844818822907799,25.4 nM
same,potency estimated from few doses,[7]; CATDS: 2.3854628716910201E-2,1170 nM
same,potency estimated from few doses,"[8]; compound concentrations: 100 nM and 1000 nM (sheet 'Samples'), CATDS: 2.6595956704932502E-2",765 nM
CCn1cc(-c2ccnc3[nH]c(-c4cccc(CN(C)C)c4)cc23)c(-c2ccc(NC(=O)N(C)C)cc2)n1 [GSK1070916],potency estimated from few doses,[9]; [20],869 nM
same,potency estimated from few doses,[10]; [20],1830 nM
Cc1ccc(O)cc1Nc1ccnc2cc(-c3ccccn3)ccc12.Cl [GW440139A],potency estimated from few doses,[4]; CATDS: 2.9577067141002798E-2,556 nM
same,potency estimated from few doses,[6]; CATDS: 6.90247660864724E-2,38.9 nM
same,potency estimated from few doses,"[8]; compound concentrations: 100 nM and 1000 nM (sheet 'Samples'), CATDS: 4.4422303259643102E-2",115 nM
O=C1N=C(NCCc2ccccn2)S/C1=C\c1ccc2ncccc2c1 [RO4508346-000],potency estimated from few doses,[1]; CATDS: 0.223400824962835,127 nM
Cl.O=C1N=C(NCc2ccccn2)S/C1=C\c1ccc2ncccc2c1 [RO4874953-001],potency estimated from few doses,[1]; CATDS: 0.10050944146971801,893 nM
same,potency estimated from few doses,[2]; CATDS: 8.1690756727002906E-2,1370 nM
O=C1N=C(NCC(CO)c2ccccc2)S/C1=C\c1ccc2ncccc2c1 (stereo not drawn) [RO4582641-000],potency estimated from few doses,[11]; CATDS: 6.3730815830875698E-2,1510 nM
same,potency estimated from few doses,[1]; CATDS: 9.2693691803080097E-2,353 nM
O=C1N=C(NCCc2cccc(F)c2)S/C1=C\c1ccc2ncccc2c1 [RO4508344-000],potency estimated from few doses,[1]; CATDS: 0.105735187935075,750 nM
same,potency estimated from few doses,[12]; CATDS: 0.14042863340460501,431 nM
CC(C)c1nc(-c2cccc(NS(=O)(=O)c3ccccc3)c2)c(-c2ccnc(Nc3ccc4c(c3)CN(C)CC4)n2)s1 [GSK1649598A],potency estimated from few doses,[4]; CATDS: 1.3619919375172601E-2,1250 nM
same,potency estimated from few doses,[11]; CATDS: 3.80366995063171E-2,101 nM
same,potency estimated from few doses,[5]; CATDS: 1.8899514592430999E-2,433 nM
same,potency estimated from few doses,"[9]; compound concentrations: 100 nM and 1000 nM (sheet 'Samples'), CATDS: 1.30172526981645E-2",1520 nM
same,potency estimated from few doses,[13]; CATDS: 2.2005426873151199E-2,298 nM
same,potency estimated from few doses,[14]; CATDS: 2.08537323275855E-2,338 nM
same,potency estimated from few doses,[15]; CATDS: 2.0380924471609701E-2,358 nM
same,potency estimated from few doses,[16]; CATDS: 5.2743679485786801E-2,59.3 nM
same,potency estimated from few doses,[7]; CATDS: 1.6344481967555599E-2,653 nM
same,potency estimated from few doses,[17]; CATDS: 1.45663528778369E-2,960 nM
O=C1N=C(NCc2cccs2)SC1Cc1ccc2ncccc2c1 (stereo not drawn) [RO4629078-000],potency estimated from few doses,[18]; CATDS: 8.0770900756938508E-3,1250 nM
same,potency estimated from few doses,[4]; CATDS: 8.2545547739811299E-3,1160 nM
same,potency estimated from few doses,[11]; CATDS: 6.9445234986253998E-3,2320 nM
same,potency estimated from few doses,[5]; CATDS: 1.22881462523177E-2,419 nM
same,potency estimated from few doses,[6]; CATDS: 1.25959830755684E-2,398 nM
same,potency estimated from few doses,[12]; CATDS: 7.9273479759833908E-3,1330 nM
same,potency estimated from few doses,[14]; CATDS: 9.6278136963786204E-3,738 nM
same,potency estimated from few doses,[2]; CATDS: 2.0180819092640301E-2,174 nM
same,potency estimated from few doses,[3]; CATDS: 1.6634751009670601E-2,238 nM
same,potency estimated from few doses,[15]; CATDS: 9.9981449743306808E-3,670 nM
same,potency estimated from few doses,[16]; CATDS: 7.0804860166384202E-3,2110 nM
same,potency estimated from few doses,[7]; CATDS: 1.2411552216362301E-2,411 nM
same,potency estimated from few doses,[17]; CATDS: 1.3307336951607501E-2,357 nM
O=C1N=C(N[C@@H](CO)c2ccccc2)S/C1=C\c1ccc2ncccc2c1 [RO4554340-000],potency estimated from few doses,[1]; CATDS: 0.16734351378465701,1030 nM
Cl.Oc1cccc(Nc2ccnc3cc(-c4ccncc4)ccc23)c1 [GW494601A],potency estimated from few doses,[4]; CATDS: 4.3782572898148998E-2,69 nM
same,potency estimated from few doses,[6]; CATDS: 8.3232336419421196E-2,14.3 nM
same,potency estimated from few doses,[14]; CATDS: 2.21362656072501E-2,843 nM
same,potency estimated from few doses,[7]; CATDS: 2.1329898966899598E-2,1020 nM
same,potency estimated from few doses,"[8]; compound concentrations: 100 nM and 1000 nM (sheet 'Samples'), CATDS: 2.26052406331183E-2",762 nM
Cc1cccc(-c2cc(-c3c[nH]nc3-c3ccccn3)ccn2)c1 [GW679395X],potency estimated from few doses,[19],1290 nM
same,potency estimated from few doses,[8]; [20],2190 nM
O=C1N=C(NCCc2cccc(Cl)c2)S/C1=C\c1ccc2ncccc2c1 [RO4509201-000],potency estimated from few doses,[1]; CATDS: 6.6454923664205107E-2,945 nM
same,potency estimated from few doses,[12]; CATDS: 6.3899678732730503E-2,1060 nM
COc1cccc(-n2ncc3c(N/N=C/c4ccc(C(=O)NCCN(C)C)cc4)ncnc32)c1.Cl [GW784307A],potency estimated from few doses,[18]; CATDS: 2.6823851715364801E-2,1620 nM
same,potency estimated from few doses,[4]; CATDS: 0.29663347499665699,12.6 nM
same,potency estimated from few doses,[11]; CATDS: 0.115641908649272,49.3 nM
same,potency estimated from few doses,[2]; CATDS: 8.2277419546057398E-2,89 nM
same,potency estimated from few doses,[3]; CATDS: 7.3478066296280203E-2,110 nM
same,potency estimated from few doses,"[8]; compound concentrations: 100 nM and 1000 nM (sheet 'Samples'), CATDS: 3.91809843911003E-2",460 nM
O=C1N=C(NCc2ccccc2)S/C1=C\c1ccc2ncccc2c1 [RO4442080-000],potency estimated from few doses,[1]; CATDS: 9.0282965342826302E-2,1320 nM
CS(=O)(=O)CCNCc1ccc(-c2ccc3ncnc(Nc4ccc(OCc5cccc(F)c5)c(C(F)(F)F)c4)c3c2)o1 [GW576484X],potency estimated from few doses,[13]; CATDS: 4.6980711652152798E-2,2290 nM
NC(=O)c1cccc(Nc2nccc(Nc3cccc4[nH]ncc34)n2)c1 [GW782612X],potency estimated from few doses,[4]; CATDS: 0.10376431199902,122 nM
same,potency estimated from few doses,"[10]; compound concentrations: 100 nM and 1000 nM (sheet 'Samples'), CATDS: 3.15347900030735E-2",2580 nM
same,potency estimated from few doses,[14]; CATDS: 5.5821190853221701E-2,411 nM
same,potency estimated from few doses,"[8]; compound concentrations: 100 nM and 1000 nM (sheet 'Samples'), CATDS: 5.60805138513292E-2",406 nM
Cc1ccc(O)cc1Nc1ccnc2cc(-c3ccc(CN4CCCCC4)o3)ccc12 [GW557777X],potency estimated from few doses,[4]; CATDS: 2.9506962076646302E-2,25.6 nM
same,potency estimated from few doses,[5]; CATDS: 1.5702412967624198E-2,358 nM
same,potency estimated from few doses,"[9]; compound concentrations: 100 nM and 1000 nM (sheet 'Samples'), CATDS: 1.3388843859825601E-2",1100 nM
same,potency estimated from few doses,"[10]; compound concentrations: 100 nM and 1000 nM (sheet 'Samples'), CATDS: 1.39203861332134E-2",800 nM
same,potency estimated from few doses,[14]; CATDS: 4.1928462897336198E-2,9.28 nM
same,potency estimated from few doses,[15]; CATDS: 1.9191353458574801E-2,128 nM
same,potency estimated from few doses,[16]; CATDS: 2.1213632342937001E-2,83.5 nM
same,potency estimated from few doses,[7]; CATDS: 1.7387307110144301E-2,205 nM
same,potency estimated from few doses,[17]; CATDS: 2.30493923024673E-2,60.3 nM
same,potency estimated from few doses,"[8]; compound concentrations: 100 nM and 1000 nM (sheet 'Samples'), CATDS: 1.55635860325104E-2",377 nM
